The values below come from PubChem BioAssay (NCI).

Each structure is given as a SMILES string. This is part of a sample that, as a whole, favours compounds with a hit. Of some 83,000 tested, about 20% had one in any assay.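 Interpretation: 100, growth as untreated; towards 0, rising growth inhibition; 0, no net growth; 0 to -100, cell death. Compounds scoring below 10 were considered active.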 Values without a mark were called inactive. Activity calls are given as the source filed them.

In this experiment the test system is U251 CNS. Description: NCI-60 one-dose screen, 48 h (100 = growth as untreated, 0 = no growth, -100 = all killed). The settings on record: 10 µM unless noted. The protocol: Growth inhibition of the U251 human tumor cell line is measured as a screen for anti-cancer activity. Cells are grown in 96 well plates and exposed to the test compound for 48 hours. Compounds are tested at a single concentration, which is 10^-5 M for most compounds. The reported endpoint is percent growth (GI% or GIPRCNT), where numbers from 0 - 100% represent growth inhibition, and numbers from -100% - 0 represent cell death. For example, a value of 40 represents 60% growth inhibition. A value of 0 means no net growth occurred over the course of the experiment. A value of -40 indicates 40% of cells at the beginning of the experiment died by the end of the experiment. A value of -100 means all cells are dead at the end of the experiment.
NCI-60 Human Tumor Cell Lines Screen was performed using the standard one-dose NCI protocol, which is described in more detail at https://dtp.cancer.gov/discovery_development/nci-60/default.htm.
Compounds with GIPRCNT values below 10 were considered active. Activity score was based on GIPRCNT using the following formula: […]
Score is 0 for GIPRCNT values of 100 or above, 50 for GIPRCNT values of 0, and 100 for GIPRCNT values of -100.
Regarding `Cc1c(Cn2c(C)nc3c(C(=O)O)cc(N4CCOCC4)cc32)cccc1C(F)(F)F`, the growth is 104%.

As to `CCN1CCN(c2nc(C)cc(N(CCCNc3ccnc4cc(Cl)ccc34)Cc3ccc4c(c3)OCO4)n2)CC1`, the growth is -73.7% (active).

`C=C1CC[C@@H]2[C@](C)(COC(C)=O)[C@H](OC(C)=O)CC[C@@]2(C)[C@@H]1C/C=C1/C(=O)OC[C@H]1OC(C)=O`: the growth was 54%.

On to `CC1=CC2c3oc(-c4ccccc4)c(C(=O)c4ccccc4)c3CNC2C=C1` (stereo not given), for which the growth was 80.7%.

Turning to `C[C@@H]1COC(Nc2ccc3ncnc(Nc4ccc(OCc5nccs5)c(Cl)c4)c3c2)=N1`, the growth was 42.3%.

`CC(=O)OCCC/C(=C\c1ccc2ccccc2c1)[N+](=O)[O-]`: the growth is -90.7% (active).

On to `CC(=Nc1ccccc1)C1=C(O)C(Cc2ccccc2)NC1=O` (stereo not given), for which the growth is 15.5%.

Take `O=C(/C=C/c1ccc2c(c1)OCO2)c1c(O)c2ccccc2oc1=O`: the growth was 101%.

For the molecule `O=S1(=O)OC(c2cc(Cl)c(O)c(Br)c2)(c2cc(Cl)c(O)c(Br)c2)c2ccccc21`, the growth was 101%.

Take `CCCCn1c(C)nc2cc(Nc3nc(N4CCCCC4)nc4nc[nH]c34)ccc21`: the growth is 58.5%.

Consider `COc1cc(N2CCC(N(C)C)CC2)ccc1Nc1ncc(Cl)c(Nc2ccccc2P(C)(C)=O)n1`, for which the growth was 5.24% (active).

Turning to `CCN(CC)CCOc1ccc(/C(=C(\C)c2ccc(Cl)cc2)c2ccc(Cl)cc2)cc1`, the growth is 54%.

`Cc1ccc(N=C2CSc3nnc(-c4csc5c4CCCC5)n3N2)cc1`: the growth was 23%.

In the case of `COC(=O)CC[C@@H](C)[C@H]1CC[C@H]2C3CC[C@@H]4C[C@@H]5CC[C@]4(C)[C@@]3(O5)[C@H](Br)[C@@H](Br)[C@]12C` (stereo not given in full), the growth was 88.6%.

For the molecule `COc1ccc2c(c1OC)C(=O)O[C@@H]2[C@H]1c2c(c(C#CC#Cc3ccc(F)c(F)c3)c3c(c2OC)OCO3)CCN1C`, the growth is 88.4%.

Consider `O=C(Nc1cn[nH]c1-c1nc2ccc(CN3CCOCC3)cc2[nH]1)NC1CC1`, for which the growth was 18.6%.

`COc1ccc(COc2cc3oc(=O)c4cc(C(C)O)ccc4c3cc2OC)cc1` (stereo not given): the growth was 46.5%.

Turning to `COC(=O)[C@H](Cc1ccccc1)NC(=O)[C@@H](OC)[C@@H]1Cc2cc3cc(OC4CC(OC5CC(O)C(O)C(C)O5)C(O)C(C)O4)c(C)c(O)c3c(O)c2C(=O)[C@H]1OC1CC(OC2CC(OC3CC(C)(O)C(O)C(C)O3)C(O)C(C)O2)C(O)C(C)O1` (stereo not given in full), the growth is 2.62% (active).

For the molecule `COc1c(C(NC(=O)c2ccccc2)c2sccc2C)cc(Cl)c2cccnc12` (stereo not given), the growth was 88.6%.

Turning to `Cc1ccc(NC(=O)Nc2ccc(Nc3ncnc4sc5c(c34)CCOC5)cc2)cc1Cl`, the growth was 87.7%.

Turning to `O=C(NOCCO)c1ccc2cncn2c1Nc1ccc(I)cc1F`, the growth is 40.4%.

In the case of `Cc1ncc(-c2ccnc(Nc3ccc(S(C)(=O)=O)cc3)n2)n1C(C)C`, the growth is 3.47% (active).

For `O=C(Nc1cnn2ccc(N3CCC[C@@H]3c3cc(F)ccc3F)nc12)N1CC[C@H](O)C1`, the growth was 85.7%.

Take `O=C(Cc1ccc(/C=C/C(=O)c2ncc[nH]2)cc1)Nc1ccc(Br)cc1`: the growth was -63.5% (active).

For the molecule `C[C@@H](NC(=O)c1ncnc(N)c1Cl)c1ncc(C(=O)Nc2cc(C(F)(F)F)c(Cl)cn2)s1`, the growth was 75.9%.

For the molecule `Cc1cn(-c2cc(NC(=O)c3ccc(C)c(Nc4nccc(-c5cccnc5)n4)c3)cc(C(F)(F)F)c2)cn1`, the growth is 37.5%.

For the molecule `O=S1(=O)OC(c2ccc(O)c(Cl)c2)(c2ccc(O)c(Cl)c2)c2ccccc21`, the growth is 111%.

Take `CC(=Nc1ccccc1)C1=C(O)C(Cc2ccc(O)cc2)NC1=O` (stereo not given): the growth was 12.8%.

Take `COc1cc2c3c(c1)nc(C)n3CCC2`: the growth is 91.9%.

As for `C[C@@H]1COCCN1c1cc(C2([S@](C)(=N)=O)CC2)nc(-c2ccnc3[nH]ccc23)n1`, the growth was 32.2%.

Regarding `COc1ccc(C2OC(c3cc(-c4cc5ccccc5o4)nn3-c3ccccc3)=NN2C(C)=O)cc1` (stereo not given), the growth is 96.2%.

On to `Cc1cn(-c2cc(NC(=O)c3ccc(C)c(Nc4nccc(-c5cnccn5)n4)c3)cc(C(F)(F)F)c2)cn1`, for which the growth is 39.8%.

Turning to `C#Cc1cccc(Nc2ncnc3cc4c(cc23)OCCOCCOCCO4)c1`, the growth was 57%.

Turning to `COC(=O)N[C@@H](C)CNc1nccc(-c2cn(C(C)C)nc2-c2cc(Cl)cc(NS(C)(=O)=O)c2F)n1`, the growth is 87.2%.

With `Cn1cc(-c2ccc(F)c(C(F)(F)F)c2)nc1C1CCN(c2ncnc3[nH]ncc23)CC1`, the growth was 48%.

With `C[C@@H](Oc1cc(-c2cnn(C3CCNCC3)c2)cnc1N)c1c(Cl)ccc(F)c1Cl`, the growth was -71.9% (active).

`CO[C@@H](C(=O)N1Cc2[nH]nc(NC(=O)c3ccc(N4CCN(C)CC4)cc3)c2C1)c1ccccc1`: the growth was 16%.

For the molecule `NC1(c2ccc(-c3nc4ccn5c(=O)[nH]nc5c4cc3-c3ccccc3)cc2)CCC1`, the growth was -3.88% (active).

Regarding `C=CC[n+]1c(/C=C/C=C2\N(C)c3ccccc3C2(C)C)sc2ccc(OC)cc21`, the growth was 15.9%.

Regarding `O=C1CCC(=O)CC1`, the growth was 99.4%.
